# Measured values taken from ChEMBL document CHEMBL5606460, “ASAP - DENV-2 NS2B-NS3 protease fluorescence single point” (2024).
# Out of some 2,000 compounds screened, about 110 (5.5%) showed an effect of 50% or more. Only a selection was taken, and strong results are over-represented in it overall.
# Biological target: Genome polyprotein (dengue virus type 2) (UniProt P29990)
# [1] = Thailand/16681/1984, Concentration 25.0 uM, Number of replicates 1.0
smiles,measurement,setting,value
CC(=O)N[C@@H](CCCN)C(=O)Nc1ccccc1Cc1cccc2c(CO)cc(C)nc12,inhibition,"Thailand/16681/1984, Concentration 49.95 uM, Number of replicates 2.0, Standard deviation 1.2344771467866291 %",-4.07%
same,inhibition,"Thailand/16681/1984, Concentration 99.9 uM, Number of replicates 2.0, Standard deviation 0.6037374205287288 %",4.36%
CC(=O)N[C@@H](CCCCN)C(=O)Nc1cccc2c(CO)cc(C)nc12,inhibition,"Thailand/16681/1984, Concentration 49.95 uM, Number of replicates 2.0, Standard deviation 0.7189645441339965 %",35.5%
same,inhibition,"Thailand/16681/1984, Concentration 99.9 uM, Number of replicates 2.0, Standard deviation 0.1513618084697797 %",97.4%
CC(=O)N[C@@H](CCCN)C(=O)Nc1cccc2c(CO)cc(C)nc12,inhibition,"Thailand/16681/1984, Concentration 99.9 uM, Number of replicates 2.0, Standard deviation 2.7664513641226787 %",9.57%
Cn1cc(NC(=O)c2ccccc2C(F)(F)F)c(-c2ccc(F)nc2)n1,inhibition,"Thailand/16681/1984, Concentration 49.5 uM, Number of replicates 2.0, Standard deviation 3.6499634215033607 %",-3.01%
same,inhibition,"Thailand/16681/1984, Concentration 99.01 uM, Number of replicates 2.0, Standard deviation 1.5811035342397435 %",-2.37%
same,inhibition,"Thailand/16681/1984, Concentration 198.0 uM, Number of replicates 2.0, Standard deviation 0.8634737807980869 %",-2.26%
O=Cc1ccc(N2CCC(C(=O)Nc3c(Cl)cncc3Cl)CC2)cc1,inhibition,[1],12.4%
Cc1cc(CO)c2cccc(Cc3cccc(C(=O)NCC(=O)O)c3)c2n1,inhibition,"Thailand/16681/1984, Concentration 49.95 uM, Number of replicates 2.0, Standard deviation 0.8336363408632846 %",63.2%
same,inhibition,"Thailand/16681/1984, Concentration 99.9 uM, Number of replicates 2.0, Standard deviation 0.025873444538655716 %",79.2%
Cc1cc(CO)c2cccc(Cc3ccccc3C(=O)NC[C@H](C)O)c2n1,inhibition,"Thailand/16681/1984, Concentration 49.95 uM, Number of replicates 2.0, Standard deviation 0.37872955767016525 %",-3.03%
same,inhibition,"Thailand/16681/1984, Concentration 99.9 uM, Number of replicates 2.0, Standard deviation 0.20409716758521712 %",0.577%
Cc1cc(CO)c2cccc(Cc3cccc(C(=O)NCC(N)=O)c3)c2n1,inhibition,"Thailand/16681/1984, Concentration 49.95 uM, Number of replicates 2.0, Standard deviation 0.5174294413229081 %",2.44%
same,inhibition,"Thailand/16681/1984, Concentration 99.9 uM, Number of replicates 2.0, Standard deviation 1.3216010889796208 %",17.6%
Cc1cc(CO)c2cccc(Cc3cccc(C(=O)NC[C@H](C)O)c3)c2n1,inhibition,"Thailand/16681/1984, Concentration 49.95 uM, Number of replicates 2.0, Standard deviation 1.3417230059830858 %",-6.96%
same,inhibition,"Thailand/16681/1984, Concentration 99.9 uM, Number of replicates 2.0, Standard deviation 0.8544771145149516 %",-2.86%
Cc1cc(CO)c2cccc(Cc3ccccc3C(=O)NCC(=O)O)c2n1,inhibition,"Thailand/16681/1984, Concentration 49.95 uM, Number of replicates 2.0, Standard deviation 0.8422599232434016 %",38.5%
same,inhibition,"Thailand/16681/1984, Concentration 99.9 uM, Number of replicates 2.0, Standard deviation 0.5627042603428867 %",64.9%
Cc1cc(CO)c2cccc(Cc3ccccc3C(=O)NCC(N)=O)c2n1,inhibition,"Thailand/16681/1984, Concentration 49.95 uM, Number of replicates 2.0, Standard deviation 0.5253345885233084 %",1.79%
same,inhibition,"Thailand/16681/1984, Concentration 99.9 uM, Number of replicates 2.0, Standard deviation 0.6122918820772879 %",9.88%
O=Cc1ccc(N2CCC(C(=O)N3CCc4ccc([N+](=O)[O-])cc4C3)CC2)cc1,inhibition,[1],16.6%
O=Cc1ccc(N2CCC(C(=O)NCC3CCC(C(F)(F)F)CC3)CC2)cc1 (stereo unspecified),inhibition,[1],12.8%
Cc1cc(C)nc(CCNC(=O)C2CCN(c3ccc(C=O)cc3)CC2)n1,inhibition,[1],10.6%
C[C@@H](CNc1cc(Cl)cc(C(=O)NC(C)(C)CO)c1)c1ccc(F)cc1,inhibition,"Thailand/16681/1984, Concentration 49.5 uM, Number of replicates 2.0, Standard deviation 1.7964155145983758 %",-4.87%
same,inhibition,"Thailand/16681/1984, Concentration 99.01 uM, Number of replicates 2.0, Standard deviation 2.367041527999976 %",-8.66%
O=Cc1ccc(N2CCC(C(=O)NCc3ccc(Br)cn3)CC2)cc1,inhibition,[1],13.7%
Cc1cc(CO)c2cccc(NC(=O)[C@@H]3CCCC[C@H]3C(=O)O)c2n1,inhibition,"Thailand/16681/1984, Concentration 49.95 uM, Number of replicates 2.0, Standard deviation 1.6403651221128503 %",4.53%
same,inhibition,"Thailand/16681/1984, Concentration 99.9 uM, Number of replicates 2.0, Standard deviation 0.7343808497949172 %",11.1%
Cc1cc(CO)c2cccc(NC(=O)[C@H]3CCNC3)c2n1,inhibition,"Thailand/16681/1984, Concentration 49.95 uM, Number of replicates 2.0, Standard deviation 1.8979597481282788 %",-0.539%
same,inhibition,"Thailand/16681/1984, Concentration 99.9 uM, Number of replicates 2.0, Standard deviation 1.976292784952565 %",2.99%
Cc1cc(CO)c2cccc(NC(=O)C3CC(N)C3)c2n1 (stereo unspecified),inhibition,"Thailand/16681/1984, Concentration 49.95 uM, Number of replicates 2.0, Standard deviation 0.3514210972334106 %",31.4%
same,inhibition,"Thailand/16681/1984, Concentration 99.9 uM, Number of replicates 2.0, Standard deviation 0.19619256829384746 %",78.8%
Cc1cc(CO)c2cccc(NC(=O)C3CCN(C)CC3)c2n1,inhibition,"Thailand/16681/1984, Concentration 99.9 uM, Number of replicates 2.0, Standard deviation 2.5723142976307076 %",0.725%
Cc1cc(CO)c2cccc(NC(=O)C3CCC(N)CC3)c2n1 (stereo unspecified),inhibition,"Thailand/16681/1984, Concentration 49.95 uM, Number of replicates 2.0, Standard deviation 0.3430335372049546 %",80.8%
same,inhibition,"Thailand/16681/1984, Concentration 99.9 uM, Number of replicates 2.0, Standard deviation 0.009052468710563864 %",98.8%
Cc1cc(CO)c2cccc(NC(=O)CNC3CC3)c2n1,inhibition,"Thailand/16681/1984, Concentration 49.95 uM, Number of replicates 2.0, Standard deviation 1.6119901778213759 %",15.9%
same,inhibition,"Thailand/16681/1984, Concentration 99.9 uM, Number of replicates 2.0, Standard deviation 1.4451149573517064 %",30.7%
Cc1cc(CO)c2cccc(NC(=O)C3CCC(CN)CC3)c2n1 (stereo unspecified),inhibition,"Thailand/16681/1984, Concentration 49.95 uM, Number of replicates 2.0, Standard deviation 1.7984525560806044 %",96%
same,inhibition,"Thailand/16681/1984, Concentration 99.9 uM, Number of replicates 2.0, Standard deviation 0.012834221133749364 %",98.2%
Cc1cc(CO)c2cccc(NC(=O)C3CNC3)c2n1,inhibition,"Thailand/16681/1984, Concentration 99.9 uM, Number of replicates 2.0, Standard deviation 1.2849235527062883 %",-8.19%
